Several values for one entry are separate records, joined by “and”; a condition that tells them apart may be missing. Equal values may be shown once. The campaign covered roughly 320,000 compounds. About 22,000 (6.9%) were called active. A call without a number means that no potency is given here. Another 27% or so got no clear call; they are omitted. The full list was thinned out, with actives kept by preference. Unmarked numbers belong to inactive results. Calls follow the shape of the dose curve; as a rule, active = well fitted inhibition curve with a large enough effect; inconclusive = small, poorly fitted or top-dose-only effect, or another doubt; inactive = no such curve, though single readings can be large or run the other way.
Assay: Primary qHTS for delayed death inhibitors of the malarial parasite plastid, 96 hour incubation
Conditions: P. falciparum luciferase reporter growth; series mostly up to 28.7 µM
Summary of the method: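 Readout is luminescence from an integrated firefly luciferase in P. falciparum. Red cells, 2% hematocrit and 0.05% parasitemia final, were cultured with compound through two parasite generations (96 hours) at 37 C, 5% CO2.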
In the case of `O=c1c2cc([N+](=O)[O-])ccc2nc2n1CCC2`, the Potency is reported as “inactive”.
For `COc1cccc(-c2cc(C(=O)N3CCN(c4ccccc4OC)CC3)no2)c1`, the Potency was “inactive”.
With `O=C1[C@H]2[C@@H](c3ccc(Cl)cc3)N3C(=O)N(c4cccc(F)c4)C(=O)[C@@]3(Cc3ccccc3)[C@H]2C(=O)N1C1CCCCC1` the Potency was 8.28 µM (active).
With `CN1CCN(NC(=O)c2ccc(S(=O)(=O)N3CCCCCC3)cc2)CC1` the Potency was “inactive”.
With `Cc1ccccc1C1CC(c2cccs2)=NN1S(C)(=O)=O` (stereo not drawn) the Potency was “inactive”.
`N/C(=N\OC(=O)Cc1ccccc1[N+](=O)[O-])c1ccc(Br)cc1` showed an activity change, negative = inhibition of 12.7% [at 5.75 µM].
With `CS(=O)(=O)Nc1cccc(C2=NN(C(=O)c3cccc(F)c3)C(c3cccs3)C2)c1` (stereo not drawn) the Potency was “inactive”.
In the case of `O=C(NCCc1ccc(Cl)cc1)C1CCCN1C(=O)NCc1ccccc1` (stereo not drawn), the Potency is reported as “inactive”.
With `O=C(N/N=C/c1ccco1)c1csc2c1CCCC2` the Potency was “inactive”.
With `CCOC(=O)Nc1ccc2c(c1)N(C(=O)CCCl)c1ccccc1[S@]2=O` the Potency was “inactive”.
For `Cc1ccc(C(=O)NCC(=O)O)cc1S(=O)(=O)N1CCCCC1`, the Potency was “inactive”.
For `COc1ccc([N+](=O)[O-])cc1N(CC(=O)Nc1ccccc1C(=O)N1CCOCC1)S(C)(=O)=O`, the Potency was “inactive”.
For `CN(C(=O)c1ccccc1)c1nccnc1C#N`, the Potency was “inactive”.
In the case of `COc1ccc(N2C(=O)CN=C2Nc2cccc(C)c2C)cc1OC`, the Potency is reported as “inactive”.
For `CN(C)c1ccc(N/C=C/C(=O)C(F)(F)F)cc1`, the Potency was 6.57 µM (active).
With `O=C(NC1(C(F)(F)F)NC(=O)N(C2CCCCC2)C1=O)c1ccco1` (stereo not drawn) the Potency was “inactive”.
With `Cc1cccc(-c2noc(CCC(=O)NC3CCCC3)n2)c1` the Potency was “inactive”.
In the case of `CCCCCCn1c(CN2CCCC(C)C2)nc2c1c(=O)n(C)c(=O)n2C` (stereo not drawn), the Potency is reported as “inactive”.
For `CCCOc1ccc(-c2c(C(=O)N/N=C/c3ccco3)nnn2-c2nonc2N)cc1`, the Potency was “inactive”.
For `CN(Cc1ccccc1)C(=O)c1cccc(C(=O)N(C)Cc2ccccc2)c1`, the Potency was 13.1 µM (active).
With `CC1CN(CC(=O)NC(C)c2ccccc2)CC(C)O1` (stereo not drawn) the Potency was “inactive”.
With `C=CCN1C(=O)C(O)(CC(=O)c2ccc(Cl)cc2)c2ccccc21` (stereo not drawn) the Potency was 14.7 µM (active).
For `O=C(NCC(=O)N1CCN(c2ccccc2O)CC1)c1ccc2ccccc2c1`, the Potency was 6.57 µM (active).
For `CC[N+]1(C)CCCC(OC(=O)C(O)(c2ccccc2)c2ccccc2)C1` (stereo not drawn), the Potency was 8.49 µM (active) and 10.4 µM (active).
With `NS(=O)(=O)c1ccc(CNC(=O)c2cnccn2)cc1` the Potency was “inactive”.
For `CN(C(=O)COC(=O)Cn1cnc2c1c(=O)n(C)c(=O)n2C)C1(C#N)CCCCC1`, the Potency was “inactive”.
In the case of `O=C(c1cc(-c2ccco2)nc2ccccc12)N(Cc1nnc(-c2ccc(Cl)cc2)o1)C1CC1`, the Potency is reported as 2.08 µM (active).
In the case of `CN(C)S(=O)(=O)c1cccc(-c2nn(-c3ccccc3)cc2/C=C2\SC(=S)N(CC(=O)O)C2=O)c1`, the Potency is reported as “inactive”.
With `O=C(Cc1ccc(S(=O)(=O)N2CCOCC2)s1)NCCC(c1ccccc1)c1ccccc1` the Potency was 7.38 µM (active).
With `CC1=CC(C)(C)N(C(=O)CSc2nnc(-c3ccccc3)o2)c2ccc(C)cc21` the Potency was 13.1 µM (active).
With `CCOC(=O)C1=C(C)NC(SC)=NC1c1ccccc1` (stereo not drawn) the Potency was “inactive”.
For `COCCn1c(N)c(NCc2ccccc2)c(=O)[nH]c1=O`, the Potency was “inactive”.
In the case of `COCCn1c(SCC(=O)Nc2ccc3c(c2)CCC3)nc2ccccc2c1=O`, the Potency is reported as “inactive”.
With `CC(Oc1ccccc1)C(=O)Nc1oc(-c2ccco2)c(-c2ccco2)c1C#N` (stereo not drawn) the Potency was “inactive”.
For `COc1ccc(C(CNC(=O)c2cccc(S(=O)(=O)Nc3ccccc3Cl)c2)N2CCOCC2)cc1` (stereo not drawn), the Potency was “inactive”.
With `CN(CCc1ccccn1)C(=O)c1ccc(OC2CCN(Cc3ccccn3)CC2)cc1` the Potency was “inactive”.
With `CCSCc1nc(N)nc(NCCc2ccccc2)n1` the Potency was “inactive”.
In the case of `Cc1noc(C)c1COc1ccc(C(=O)NCCOc2ccccc2)cc1`, the Potency is reported as “inactive”.
For `COc1ccccc1/C=C/C=N/NC(=O)CN1CCN(Cc2ccccc2)CC1`, the Potency was “inactive”.
With `CCN(CC)CCC(c1cc(OC)c(OC)c(OC)c1)c1c(OC)cc(OC)c2c(-c3ccccc3)cc(=O)oc12` (stereo not drawn) the Potency was 2.94 µM (active).
In the case of `C#CCOCCOCCOCCNc1nc(N2CCN(C(=O)[C@H](CCCCN)n3cc(CCC(=O)O)nn3)CC2)nc(N2CCN(C(=O)[C@H](CCCCN)n3cc(CC(C)O)nn3)CC2)n1` (stereo partly drawn), the Potency is reported as “inactive”.
With `COC(=O)c1ccc(C(NC(=O)OCc2ccccc2)/C(C)=C/[C@@H](C)C(=O)NCc2ccc(OC)c(OC)c2)cc1` (stereo partly drawn) the Potency was 11.7 µM (active).
For `CN(C)C(=O)N=NC(=O)N(C)C`, the Potency was “inactive”.
For `CCn1cc(C(=O)OCC(=O)Nc2cccc(C)c2)c(=O)c2ccc(C)nc21`, the Potency was “inactive”.
For `O=C(NC1CCCC1)C(c1ccc(Cl)cc1)N(C(=O)c1csnn1)C1CC1` (stereo not drawn), the Potency was “inactive”.
For `C[C@@H](O)c1nc2ccccc2n1N`, the Potency was “inactive”.
For `CCCOC(=O)c1[nH]c2c(c1C)C(=O)CC(c1cc(OC)c(OC)c(OC)c1)C2` (stereo not drawn), the Potency was 11.7 µM (active).
In the case of `CCOc1cc2[nH]c(=S)n(Cc3ccc(C(=O)N4CCN(C)CC4)cc3)c(=O)c2cc1OCC`, the Potency is reported as “inactive”.
In the case of `c1ccc(CSCCc2ccncc2)cc1`, the Potency is reported as “inactive”.
In the case of `CCNC(=O)c1cccc(NC(=O)C2CC(=O)N(CCc3ccccc3)C2)c1` (stereo not drawn), the Potency is reported as “inactive”.
For `O=C(NCc1ccco1)/C(=C/c1ccco1)NC(=O)c1ccccc1`, the Potency was “inactive”.
In the case of `Cc1ccc(C)c(OCc2cc(C(=O)N3CCN(c4cnccn4)CC3)no2)c1`, the Potency is reported as “inactive”.
With `O=C(CSC1=NS(=O)(=O)c2cc(F)ccc2N1)Nc1ccccc1F` the Potency was “inactive”.
For `Cc1ccccc1N1CCN(C2CCCN(C(=O)c3cn4c(C)cccc4n3)C2)CC1` (stereo not drawn), the Potency was “inactive”.
In the case of `Cc1c(S(=O)(=O)NC(C)c2ccccc2)c(=O)n(C)c(=O)n1C` (stereo not drawn), the Potency is reported as “inactive”.
With `CCCCOc1ccc(-c2nnc(-c3ccco3)o2)cc1` the Potency was “inactive”.
For `Cc1ccsc1C(=O)N[C@@H](C)c1nnc2ccccn12`, the Potency was “inactive”.
With `CCCN(CCC)c1nc2c(C)cccn2c(=O)c1/C=C1/SC(=S)N(Cc2ccco2)C1=O` the Potency was 2.08 µM (active).
With `CC(C)(C)n1ncc2c(=O)n(Cc3c(Cl)cccc3Br)cnc21` the Potency was “inactive”.
For `O=C(NCc1ccccc1Cl)NC(=O)c1csc([N+](=O)[O-])c1`, the Potency was “inactive”.
For `CC(=O)c1nnn(-c2ccc(Cl)cc2C#N)c1C`, the Potency was “inactive”.
For `COCCCNC(=O)CN1C(=O)CSc2ccc(S(=O)(=O)N3CCOCC3)cc21`, the Potency was “inactive”.
With `Cc1ccc(NC(=O)c2nc[nH]c2C(=O)N[C@@H](CCCCNC(=O)OC(C)(C)C)C(=O)OC(C)(C)C)cc1` the Potency was 11.7 µM (active).
Potency is read from the fitted curve at half-maximal effect.
